Assay outcomes: PubChem BioAssay, National Center for Advancing Translational Sciences (NCATS)
4-MU autofl: compounds fluorescent in 4-MU spectral region; hit rate 11% among 59,000; max dye-equivalent concentration, M; compound autofluorescence, 340/450 nm, 4-MU equivalents; hits give high values; AID 589; in the data active = max dye-equivalent concentration above about 10 nM; inconclusive = mostly about 1.1 nM to 9.6 nM
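Compounds in 100 mM Tris, pH 8.0, sat 15 min at room temperature before fluorescence was read at 340 nm excitation/450 nm emission; a per-plate six-point 4-MU standard curve converted signals to dye-equivalent concentration at each compound concentration.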
A350 fluor: compound fluoresces in the Alexa 350 spectral region | Compound autofluorescence, 340/450 nm, Alexa 350 dye-equivalents; hits give high values | max dye-equivalent concentration, M | hit rate 11% among 59,000 | AID 590; in the data active = max dye-equivalent concentration above about 10 nM; inconclusive = mostly about 1.1 nM to 9.6 nM
CRE Fsk mod: modulators of forskolin-stimulated CRE signaling in CHO cells; CHO CRE-bla reporter (cAMP response element driving beta-lactamase), forskolin EC10, beta-lactamase ratio; Potency, µM (top dose mostly 38.2 µM), for inactives: at the highest dose activity change, negative = inhibition, hits mostly activators; hit rate 2.5% among 71,000; AID 662; active = well fitted activation curve with a large enough effect in the signal ratio, with a control signal flat, not every such curve was filed as active; inconclusive = small, poorly fitted or top-dose-only effect, or effect the other way, or a change in a side signal; the % refers to the signal ratio; also: potency is read from the fitted curve at half-maximal effect; % of control where 0% means no effect
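The 460nm/530nm emission ratio after CCF4 loading defined %Activity, from which AC50 values were obtained. CRE-bla CHO cells received compound dilution series together with an EC10 level of NKH 477 for 3 hours at 37 degrees Celsius.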
HADH2 inh: blocks human hydroxyacyl-CoA dehydrogenase type II; Q99714; recombinant HADH2, NADH fluorescence, beta-hydroxybutyryl-CoA; Potency, µM (series often up to 57.1 µM), for the others: at the top dose activity change, negative = inhibition, actives largely listed as inhibitors; hit rate 3.4% among 73,000; also: potency is read from the fitted curve at half-maximal effect; % is scaled to controls: 0 for no effect and ±100 for the full control effect; nearly all actives have a fitted effect of over 60% in size
Target sequence (Q99714 whole entry, looked up, one chain of several): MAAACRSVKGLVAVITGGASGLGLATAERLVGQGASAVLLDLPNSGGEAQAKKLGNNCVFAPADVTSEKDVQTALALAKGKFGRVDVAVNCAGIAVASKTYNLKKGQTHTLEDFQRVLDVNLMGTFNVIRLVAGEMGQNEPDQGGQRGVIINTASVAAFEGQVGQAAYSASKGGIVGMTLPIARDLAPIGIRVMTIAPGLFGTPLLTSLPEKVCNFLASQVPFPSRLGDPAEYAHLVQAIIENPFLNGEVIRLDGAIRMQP
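Read-out: 360 nm excitation, 450 nm emission, kinetic over 4 min. Conditions: His-tagged human HADH2 20 nM, pH 9.0 Tris with Tween-20, 1 mM NAD+, 90 uM beta-hydroxybutyryl-CoA.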
HSD17B inhib: HSD17B dehydrogenase inhibition; Q99714; recombinant HSD17B10, NADH fluorescence kinetic; Potency, µM (doses to about 57.1 µM), without a hit: at the highest dose activity change, negative = inhibition, actives largely listed as inhibitors; hit rate 7.6% among 75,000;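 also: the protocol describes HADH2 (HSD17B10) and not the HSD17B4 of the title; potency is read from the fitted curve at half-maximal effect; % is scaled to controls: 0 for no effect and ±100 for the full control effect; nearly all actives have a fitted effect of over 70% in size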
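Activity followed as NADH fluorescence increase (ex 360, em 450 nm) every 30 seconds for 4 min, using final 90 uM beta-hydroxybutyryl CoA and 1 mM NAD+. Recombinant His-tagged enzyme, 20 nM, pH 9.0 Tris buffer, 15 min compound preincubation.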
AID923: qHTS Assay for Allosteric/Competitive Inhibitors of Caspase-1: Spectroscopic Profiling in AFC Spectral Region | compound fluorescence, AFC spectral region (405/520 nm) | Potency, µM (titrated, usually from 57.5 µM), for inactives: at the top dose fluorescence increase, usual class: activators | hit rate 1.1% among 75,000 | AID 923, 2007; also: potency is read from the fitted curve at half-maximal effect; 0% is about no effect
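Compound autofluorescence profiled at 405 nm ex/520 nm em during kinetic caspase 1 run (50 nM enzyme, 5 uM Ac-WEHD-AFC, HEPES pH 7.5, 10 mM DTT). Titration up to 57 uM; baseline from regression intercept, normalized to AFC standard curve.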
* hit, by the source's call; i = inactive; u = inconclusive; x = no result shown; ! = not confirmed by another sample; [ ] = another dose, or the depositor's remark. Hits are enriched below; roughly 14% of the tested compounds scored in any of these assays. Unless noted, calls follow the shape of the dose curve; as a rule, active = well fitted curve in the direction sought with a large enough effect; inconclusive = small, poorly fitted or top-dose-only effect, or another doubt; inactive = no such curve, though single readings can be large; an effect the other way counts as inactive or inconclusive.

SMILES | 4-MU autofl | A350 fluor | CRE Fsk mod | HADH2 inh | HSD17B inhib | AID923
N#Cc1cccc(NC(=O)N2CCCC3(CCN(C(=O)c4cc(C(F)(F)F)cc(C(F)(F)F)c4)CC3)C2)c1 | i | i | -9.9% | -8.3% | 3.3% | 4.0%
CC(C)C[C@@H](CC(=O)N[C@@H](CCCN)CC(=O)N[C@@H]1CCNC[C@H]1C(=O)N[C@H](CC(=O)N[C@@H](CCC(=O)O)CC(=O)O)CC(C)C)NC(=O)[C@@H]1CNCC[C@H]1N | x | x | -12.9% | -15.0% | x | x
CN(C)Cc1ccccc1-c1nc(NCc2cccs2)c2ccccc2n1 | i | i | u | 20.7% | 4.4% | 1.6%
CCOC(=O)N/N=C1/C[C@@H](O)[C@@H](O)[C@@H]2[C@@H]3C(=O)N(c4cccc(Oc5ccccc5)c4)C(=O)[C@H]3CC[C@H]12 | x | x | x | 15.8%[11.4 µM] | 3.2%[11.4 µM] | -4.2%[11.5 µM]
Cc1ccc(-c2nnc3n2N=C(c2ccc(Br)cc2)CS3)cc1 | x | x | 10µM* | 6.7% | -26.2% | -1.4%
CCN1CCN(c2ncnc3c2oc2nc(C(C)C)c4c(c23)CCC4)CC1 | i | i | 10.9% | 4.6% | u | 0.3%
N#Cc1cccc(-c2nc(NCc3cccnc3)c3ccccc3n2)c1 | i | i | 10µM* | -13.2% | u | 11.1%
CCCn1c(-c2ccc(F)cc2)nc2c(NCCN3CCCC3)nc(C)nc21 | x | x | 5.6% | -12.1% | 31.6µM* | 0.5%
O=C1C[C@@H](O)[C@@H](O)[C@H]2[C@@H]3C(=O)N(C[C@@H]4CCCO4)C(=O)[C@@H]3CC[C@H]12 | x | x | x | -1.8%[11.4 µM] | 6.5%[11.4 µM] | 4.2%[11.5 µM]
Cc1cc(C)c(C#N)c(N2CCCC(C(N)=O)C2)n1 (centres undefined) | 6.87e-08M* | 6.8e-08M* | 6.6% | -6.7% | 31.6µM* | 0.9%
COc1ccc(-c2nnc3ccc(SCC(=O)N4CCN(c5ccccc5)CC4)nn23)cc1 | 1.3e-08M* | 1.72e-08M* | 6.6% | u | -10.7% | -1.1%
O=C(NCc1ccco1)C1Cc2ccccc2CN1S(=O)(=O)c1ccccc1F (centres undefined) | u | u | u | u | 15.8µM* | 0.5%
COc1ccc(-c2cc(C(F)(F)F)nc(N3CCN(C)CC3)n2)cc1 | 1.02e-08M* | u | u | -7.3% | -7.8% | 1.2%
CC1=CC(=O)CC(C)(C)[C@@]1(O)/C=C\C(C)=C\C(=O)O | i | i | 12.8% | 2.7% | x | x
NC(=O)c1ccsc1NC(=O)CN1C(=O)C2CC=CCC2C1=O (centres undefined) | 3.35e-07M* | 4.32e-07M* | -2.3% | -10.3% | 0.9% | 0.5%
CCOC(=O)c1ccc(Oc2c(C)oc3c(CN4CCN(C)CC4)c(O)ccc3c2=O)cc1 | 1.8e-06M* | 2.67e-06M* | 0.4% | 19.5% | 31.6µM* | 7.8%
CC(O)COC(C)(C)C (centres undefined) | x | x | -4.7% | -2.6% | -9.4% | 1.3%
CCOC(=O)c1c(CN2CCN(c3ccccc3)CC2)oc2ccc(O)cc12 | x | x | -6.1% | -21.4% | -9.6% | -2.3%
COc1ccc(-c2nc(C#N)c(N3CCN(c4ccccc4)CC3)o2)cc1 | x | x | 8.9% | u | 31.6µM* | 0.0%
CCCC[C@@H]1C[C@H]1C(NS(=O)(=O)c1cccc2cccnc12)c1ccc(-c2ccccc2)cc1 (some centres undefined) | x | x | -1.9% | 4.4% | -13.6% | 1.6%
COc1cc2c(cc1NC(=O)c1cncc(Br)c1)oc1ccccc12 | 1.65e-07M* | 2.54e-07M* | u | 154.2% | 134.3% | 15.2%
COc1ccc2[nH]c3nc(SCc4nnc(-c5ccc(C)cc5)o4)nnc3c2c1 | i | i | 1µM* | 8.2% | 0.0% | -2.1%
COc1ccccc1NC1=C(C)C(=O)CC1 | x | x | -4.9% | -0.8% | -4.7% | -1.7%
Cc1ccc(S(=O)(=O)Nc2ccccc2C(N)=O)cc1 | u | u | -9.8% | 25.1µM* | 31.6µM* | -0.8%
O=[N+]([O-])c1cccc(Cl)c1Cl | x | x | -18.5% | -2.0% | 0.5% | 4.8%
Fc1cccc(Cl)c1-c1nnc2ccc(N3CCOCC3)nn12 | i | i | 12.6µM* | 9.2% | -0.7% | -0.9%
O=C(CSc1ncnc2c1oc1ccccc12)Nc1cccc(F)c1 | i | i | u | 6.4% | 1.1% | -1.9%
OC(CN1CCNCC1)Cn1c2ccc(Br)cc2c2cc(Br)ccc21 (centres undefined) | x | x | x | 23.7% | -9.6% | -6.1%
